In PubChem BioAssay AID1159580 (chemical genetic matrix, 2015):
Several values for one entry are separate records, joined by “and”; a condition that tells them apart may be missing. Identical values can stand only once. Out of some 5,500 compounds screened, about 2,000 (36%) were called active. Not shown: some 18% with an inconclusive outcome. Cut-off read from the data, not from the text of the source: active = normalized growth mostly below about 0.91 (no sharp cut-off); inconclusive = no clear call, values can overlap the other calls; inactive = mostly above about 0.92. The list shows a part of the results.

Experiment: chemical genetic growth profiling, strain panel (AID 1159580);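 note: tested at 20 µM; growth read once vehicle control cultures reached saturation at 30 °C; 1 = growth at the plate median or of vehicle wells; lower values mean less growth of the strain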
Details: growth OD

Measured: normalized growth

NS(=O)(=O)c1cc2c(cc1Cl)NC(C1CC3C=CC1C3)NS2(=O)=O (stereo unspecified)
inactive: S. cerevisiae deletion strains, locus YJR075W, strain HOC1, stronger effect = lower value 1.02 and 1.01 | S. cerevisiae deletion strains, locus YKL009W, strain mrt4, stronger effect = lower value 0.979 | S. cerevisiae deletion strains, locus YKL068W, stronger effect = lower value 0.995 | S. cerevisiae deletion strains, locus YKL085W, strain MDH1 (second series), stronger effect = lower value 0.946 | S. cerevisiae deletion strains, locus YKL085W, strain MDH1, stronger effect = lower value 0.946 | S. cerevisiae deletion strains, locus YKL160W, strain elf1, stronger effect = lower value 1.01 | S. cerevisiae deletion strains, locus YKL190W, strain CNB1, stronger effect = lower value 0.991 | S. cerevisiae deletion strains, locus YKR001C, strain vps1, stronger effect = lower value 0.997 | S. cerevisiae deletion strains, locus YKR026C, strain gcn3, stronger effect = lower value 0.976 | S. cerevisiae deletion strains, locus YKR091W, strain srl3, stronger effect = lower value 0.989 | S. cerevisiae deletion strains, locus YLL001W, strain dnm1, stronger effect = lower value 0.987 | S. cerevisiae deletion strains, locus YLL026W, stronger effect = lower value 0.988 | S. cerevisiae deletion strains, locus YLL041C, strain sdh2, stronger effect = lower value 0.997 | S. cerevisiae deletion strains, locus YLR027C, strain aat2, stronger effect = lower value 0.995 | S. cerevisiae deletion strains, locus YLR039C, strain RIC1, stronger effect = lower value 0.981 | S. cerevisiae deletion strains, locus YLR058C, strain SHM2, stronger effect = lower value 0.979 | S. cerevisiae deletion strains, locus YLR102C, strain apc9, stronger effect = lower value 0.984 | S. cerevisiae deletion strains, locus YLR113W, strain HOG1, stronger effect = lower value 1.07 | S. cerevisiae deletion strains, locus YLR221C, strain rsa3, stronger effect = lower value 1 | S. cerevisiae deletion strains, locus YLR258W, strain gsy2, stronger effect = lower value 0.98 | S. cerevisiae deletion strains, locus YLR262C, strain YPT6 (second series), stronger effect = lower value 0.999 | S. cerevisiae deletion strains, locus YLR262C, strain YPT6, stronger effect = lower value 0.962 | S. cerevisiae deletion strains, locus YLR268W, strain sec22, stronger effect = lower value 0.973 | S. cerevisiae deletion strains, locus YLR320W, strain mms22, stronger effect = lower value 0.99 | S. cerevisiae deletion strains, locus YLR330W, strain CHS5, stronger effect = lower value 0.989 | S. cerevisiae deletion strains, locus YLR342W, strain FKS1 (second series), stronger effect = lower value 1.1 | S. cerevisiae deletion strains, locus YLR342W, strain FKS1, stronger effect = lower value 0.995 | S. cerevisiae deletion strains, locus YLR357W, strain rsc2, stronger effect = lower value 0.984 | S. cerevisiae deletion strains, locus YLR370C, strain arc18, stronger effect = lower value 0.992 | S. cerevisiae deletion strains, locus YLR371W, strain rom2, stronger effect = lower value 0.995 | S. cerevisiae deletion strains, locus YLR384C, strain iki3, stronger effect = lower value 0.993 | S. cerevisiae deletion strains, locus YLR418C, strain cdc73, stronger effect = lower value 0.961 | S. cerevisiae deletion strains, locus YML016C, strain PPZ1, stronger effect = lower value 0.998 | S. cerevisiae deletion strains, locus YML032C, strain rad52, stronger effect = lower value 1.02 | S. cerevisiae deletion strains, locus YML120C, strain ndi1, stronger effect = lower value 1 | S. cerevisiae deletion strains, locus YML124C, strain tub3, stronger effect = lower value 1 | S. cerevisiae deletion strains, locus YMR058W, strain fet3, stronger effect = lower value 0.996 | S. cerevisiae deletion strains, locus YMR078C, strain ctf18, stronger effect = lower value 0.986 | S. cerevisiae deletion strains, locus YMR125W, strain sto1, stronger effect = lower value 0.973 | S. cerevisiae deletion strains, locus YMR129W, stronger effect = lower value 0.981 | S. cerevisiae deletion strains, locus YMR205C, strain PFK2, stronger effect = lower value 0.951 | S. cerevisiae deletion strains, locus YMR223W, strain ubp8, stronger effect = lower value 1.05 | S. cerevisiae deletion strains, locus YMR231W, strain pep5, stronger effect = lower value 0.992 | S. cerevisiae deletion strains, locus YMR263W, strain SAP30, stronger effect = lower value 0.988 | S. cerevisiae deletion strains, locus YMR307W, strain GAS1, stronger effect = lower value 1.06 and 1 | S. cerevisiae deletion strains, locus YNL067W, strain RPL9B, stronger effect = lower value 1 | S. cerevisiae deletion strains, locus YNL071W, strain lat1, stronger effect = lower value 0.986 | S. cerevisiae deletion strains, locus YNL128W, strain TEP1, stronger effect = lower value 0.94 | S. cerevisiae deletion strains, locus YNL153C, strain GIM3, stronger effect = lower value 0.981 | S. cerevisiae deletion strains, locus YNL175C, strain NOP13, stronger effect = lower value 0.978 | S. cerevisiae deletion strains, locus YNL183C, strain NPR1, stronger effect = lower value 0.978 | S. cerevisiae deletion strains, locus YNL197C, strain WHI3, stronger effect = lower value 0.982 | S. cerevisiae deletion strains, locus YNL209W, strain ssb2, stronger effect = lower value 1 | S. cerevisiae deletion strains, locus YNL224C, strain SQS1, stronger effect = lower value 0.992 | S. cerevisiae deletion strains, locus YNL233W, strain BNI4, stronger effect = lower value 1 | S. cerevisiae deletion strains, locus YNL248C, strain rpa49, stronger effect = lower value 0.999 | S. cerevisiae deletion strains, locus YNL250W, strain rad50, stronger effect = lower value 0.999 | S. cerevisiae deletion strains, locus YNL271C, strain bni1, stronger effect = lower value 1 | S. cerevisiae deletion strains, locus YNL298W, strain CLA4, stronger effect = lower value 0.988 | S. cerevisiae deletion strains, locus YNL307C, strain MCK1, stronger effect = lower value 1.02 | S. cerevisiae deletion strains, locus YNL322C, strain KRE1 (second series), stronger effect = lower value 1 | S. cerevisiae deletion strains, locus YNL322C, strain KRE1, stronger effect = lower value 0.988 | S. cerevisiae deletion strains, locus YNR049C, strain mso1, stronger effect = lower value 0.989 | S. cerevisiae deletion strains, locus YNR052C, strain pop2, stronger effect = lower value 0.987 | S. cerevisiae deletion strains, locus YOL006C, strain TOP1, stronger effect = lower value 1.02 | S. cerevisiae deletion strains, locus YOL012C, strain htz1 1.21 | S. cerevisiae deletion strains, locus YOL147C, strain pex11, stronger effect = lower value 0.993 | S. cerevisiae deletion strains, locus YOR001W, strain rrp6, stronger effect = lower value 0.997 | S. cerevisiae deletion strains, locus YOR061W, strain CKA2, stronger effect = lower value 0.959 | S. cerevisiae deletion strains, locus YOR069W, strain VPS5, stronger effect = lower value 0.995 | S. cerevisiae deletion strains, locus YOR070C, strain gyp1, stronger effect = lower value 0.993 | S. cerevisiae deletion strains, locus YOR080W, strain dia2, stronger effect = lower value 0.993 | S. cerevisiae deletion strains, locus YOR083W, strain WHI5 (second series), stronger effect = lower value 0.989 | S. cerevisiae deletion strains, locus YOR083W, strain WHI5, stronger effect = lower value 1 | S. cerevisiae deletion strains, locus YOR106W, strain vam3, stronger effect = lower value 1 | S. cerevisiae deletion strains, locus YOR136W, strain idh2, stronger effect = lower value 0.998 | S. cerevisiae deletion strains, locus YOR144C, strain elg1, stronger effect = lower value 0.991 | S. cerevisiae deletion strains, locus YOR184W, strain ser1, stronger effect = lower value 1.06 | S. cerevisiae deletion strains, locus YOR231W, strain MKK1, stronger effect = lower value 1.06 | S. cerevisiae deletion strains, locus YOR265W, strain rbl2, stronger effect = lower value 0.999 | S. cerevisiae deletion strains, locus YOR270C, strain vph1, stronger effect = lower value 0.984 | S. cerevisiae deletion strains, locus YOR290C, strain snf2, stronger effect = lower value 1.01 | S. cerevisiae deletion strains, locus YOR316C, strain cot1, stronger effect = lower value 0.98 | S. cerevisiae deletion strains, locus YPL051W, strain arl3, stronger effect = lower value 0.997 | S. cerevisiae deletion strains, locus YPL055C, strain LGE1, stronger effect = lower value 0.977 | S. cerevisiae deletion strains, locus YPL078C, strain atp4, stronger effect = lower value 0.998 | S. cerevisiae deletion strains, locus YPL106C, strain sse1, stronger effect = lower value 0.96 | S. cerevisiae deletion strains, locus YPL240C, strain hsp82, stronger effect = lower value 0.982 | S. cerevisiae deletion strains, locus YPL241C, strain CIN2, stronger effect = lower value 0.981 and 0.988 | S. cerevisiae deletion strains, locus YPL256C, strain CLN2, stronger effect = lower value 1.04 | S. cerevisiae deletion strains, locus YPR119W, strain clb2, stronger effect = lower value 0.996 | S. cerevisiae deletion strains, locus YPR141C, strain kar3, stronger effect = lower value 0.979 | S. cerevisiae deletion strains, locus YPR163C, strain tif3, stronger effect = lower value 0.997 | S. cerevisiae deletion strains, locus YPR167C, strain met16, stronger effect = lower value 0.977 | S. cerevisiae deletion strains, strain wtn01, stronger effect = lower value 0.969 | S. cerevisiae strains, strain wild type, stronger effect = lower value 0.998
